Here are results for 40 compounds from PubChem BioAssay (NCI).

Compounds without any hit were thinned out: in the full panel of roughly 83,000, 20% have a hit.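 Step 1: grow cells in 96-well plates. Step 2: add test compound at a single concentration. Step 3: incubate 48 h. Step 4: record percent growth.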 Activity calls are given as the source filed them. Rule for the calls: active = growth percent below 10; inactive = the rest.

This experiment relates to MDA-MB-468 breast. The experiment in a line: NCI-60 one-dose screen, 48 h (100 = growth as untreated, 0 = no growth, -100 = all killed). The note with it: 10 µM unless noted.
As for `CCOc1ccccc1C(=O)/C=C/c1cc2ccccc2[nH]c1=O`, the growth is -20.2% (active). The figure for `CN(c1ccccc1)c1ccc2c(c1)OCCC21CC1Nc1cnccc1C(=O)O` (stereo not given) is 72.3% (inactive); for `Oc1cc(/C=C/c2nc(N3CCOCC3)c3cc(Cl)c(Cl)cc3n2)cc(O)c1O` it is 85% (inactive). The figure for `COC(=O)c1c2c(c(C)[n+]([O-])c1C)C(=O)C=C(NCc1ccc(Br)cc1)C2=O` is -60.1% (active). The figure for `COc1cccc(OC)c1Oc1c(-c2nc3ccccc3s2)c(C)nn1-c1ccccc1` is 71.2% (inactive); for `CC(C)n1cnc2c(=S)nc[nH]c21` it is 104% (inactive). Regarding `CCCCCc1cc[n+](CC(=O)c2ccc([N+](=O)[O-])cc2)cc1`, the growth was 11.8% (inactive).

As to `COc1cc2nc(Nc3ccc(F)cc3)nc(N)c2cc1OC`, the growth was 83.4% (inactive). The figure for `O=C1CCC(c2c(O)cc(O)c3c(=O)c(O)c(-c4ccc(O)c(O)c4)oc23)N1` (stereo not given) is 108% (inactive); for `C#CCn1cnc2c(Nc3cccc(NC(=O)C=C)c3)ncnc21` it is 78% (inactive); for `CC(=O)c1ccc(N2C(=O)c3ccc(Oc4ccccc4)cc3C2=O)cc1` it is 105% (inactive). The figure for `Cc1nn(-c2ccccc2)c(Oc2ccccc2)c1/C=N/NC(=O)Cn1c(=O)sc2ccccc21` is 13.7% (inactive); for `CN1CCN(CC(=O)N(C)c2ccc(N=C(c3ccccc3)c3c(O)[nH]c4ccc([N+](=O)[O-])cc34)cc2)CC1` it is 87.8% (inactive); for `COc1cc(-c2ccc3ncnc(NC(C)c4ccccc4)c3c2)cnc1OC` (stereo not given) it is -3.02% (active). The value for `Cn1cnc2c(N3CCN(C(=O)OCc4ccc5c(Cl)cc(Cl)c(O)c5n4)CC3)nc(Cl)nc21` was 72.5% (inactive). As to `O=C(NNc1nc2cc(F)c(F)cc2n2cccc12)c1cnccn1`, the growth was 17.5% (inactive). The figure for `O=C1c2c(c3c4cccc(F)c4[nH]c3c3ccc4ccccc4c23)C(=O)N1O` is 54.3% (inactive); for `FC(F)(F)c1ccc2c(c1)n1cnnc1c1nncn21` it is 105% (inactive); for `OC1CCN(CCCOc2c3ccc(Cl)cc3nc3c2oc2ccc(Cl)cc23)CC1` it is 1% (active). On to `CS(=O)(=O)Nc1cc(-c2ccc3ncc(C#N)c(Nc4ccc(F)c(Cl)c4)c3c2)cnc1Cl`, for which the growth was -48.7% (active). The figure for `Cc1cc(C)c(S(=O)(=O)N2CCN(c3cc4c(cc3F)c(=O)c(C(=O)O)cn4C3CC3)CC2)c(C)c1` is 65.1% (inactive); for `CN1CC(c2ccccc2)C(C(=O)c2ccc(Br)cc2)C12C(=O)Nc1ccccc12` (stereo not given) it is 106% (inactive). The figure for `Cn1ncc2ccc(-c3nc(-c4ccccc4)[nH]c3-c3n[nH]c(=O)n3C3CC3)cc21` is 104% (inactive). The value for `COCCCNc1nc(NC(=O)c2cc(Br)cc(C(F)(F)F)c2)cc(-c2cccnc2)n1` was 82.8% (inactive); that for `CCOC(=O)C(Cc1cc(I)c(O)c(I)c1)NC(=O)c1ccccc1` (stereo not given) was 98.9% (inactive). For the compound `SCc1ccc(CS)cc1`, the growth was 111% (inactive). The figure for `COc1cc2c(=O)n(CCCN(C)C)c3c4cc[nH]c4ncc3c2cc1OC` is 81.5% (inactive); for `CCOc1ccc(/C=C\C(=O)O)cc1` it is 121% (inactive). Regarding `O=C1NC(=O)c2c(CCCSc3nc4ccccc4c(=O)n3CCc3ccccc3)cccc21`, the growth was 112% (inactive). Consider `C#Cc1cccc(NC(=O)c2ccc(NC(=O)C=C)cc2)c1`, for which the growth is 14.6% [8.25 µM] (inactive). The figure for `N#Cc1cnc2ccc(-c3cnc4[nH]ncc4c3)cc2c1N1CCc2cc(F)c(Cl)cc21` is -19.8% (active); for `O=C1NC(=O)/C(=C/c2ccc3nccc(-c4ccncc4)c3c2)S1` it is -49.2% (active). The figure for `Cc1nc2ccccc2c(=O)n1-c1cccc(OCc2cn(-c3cccc(O)c3)nn2)c1` is 87.7% (inactive). Take `CCCCCCCC/C=C/CCCCCCCC1=NC(C)(C)CN1C(C)C`: the growth was -70.1% (active). The value for `CCc1c2cc(Cl)ccc2n2cc(Cc3ccccc3)[nH]c(=O)c12` was 115% (inactive); that for `Cn1c(Nc2ccc(C(F)(F)F)cc2)nc2cc(Oc3ccnc(-c4ncc(C(F)(F)F)[nH]4)c3)ccc21` was 32.4% (inactive). As to `O=c1oc2cc(OS(=O)(=O)c3ccc(F)cc3)ccc2c2c1CCCCC2`, the growth was 31.3% (inactive). The value for `CC/C(=C(/c1ccc(OCCN(C)C)cc1)c1ccc(OC(=O)CCC(=O)c2c(C)[nH]c(/C=C3\N=C(c4ccc[nH]4)C=C3OC)c2C)cc1)c1ccccc1` was 53.4% (inactive); that for `Cc1c(Cl)cccc1NCN1C(=O)c2ccccc2C1=O` was 98.4% (inactive); that for `Nc1ncnc2c1c(-c1cccc(Cl)c1)nn2CC(=O)N1CCOCC1` was 98.6% (inactive).
